Consider six compounds from ChEMBL document CHEMBL2218924, “A broad activity screen in support of a chemogenomic map for kinase signalling research and drug discovery” (Biochem J, 2013).

The target of test [1] is Homeodomain-interacting protein kinase 3 (Homo sapiens) (UniProt Q9H422). The following applies: at 10 µM.
Test [2] concerns the target T1, Serine/threonine-protein kinase haspin (Homo sapiens) (UniProt Q8TF76).
T1 sequence (whole entry): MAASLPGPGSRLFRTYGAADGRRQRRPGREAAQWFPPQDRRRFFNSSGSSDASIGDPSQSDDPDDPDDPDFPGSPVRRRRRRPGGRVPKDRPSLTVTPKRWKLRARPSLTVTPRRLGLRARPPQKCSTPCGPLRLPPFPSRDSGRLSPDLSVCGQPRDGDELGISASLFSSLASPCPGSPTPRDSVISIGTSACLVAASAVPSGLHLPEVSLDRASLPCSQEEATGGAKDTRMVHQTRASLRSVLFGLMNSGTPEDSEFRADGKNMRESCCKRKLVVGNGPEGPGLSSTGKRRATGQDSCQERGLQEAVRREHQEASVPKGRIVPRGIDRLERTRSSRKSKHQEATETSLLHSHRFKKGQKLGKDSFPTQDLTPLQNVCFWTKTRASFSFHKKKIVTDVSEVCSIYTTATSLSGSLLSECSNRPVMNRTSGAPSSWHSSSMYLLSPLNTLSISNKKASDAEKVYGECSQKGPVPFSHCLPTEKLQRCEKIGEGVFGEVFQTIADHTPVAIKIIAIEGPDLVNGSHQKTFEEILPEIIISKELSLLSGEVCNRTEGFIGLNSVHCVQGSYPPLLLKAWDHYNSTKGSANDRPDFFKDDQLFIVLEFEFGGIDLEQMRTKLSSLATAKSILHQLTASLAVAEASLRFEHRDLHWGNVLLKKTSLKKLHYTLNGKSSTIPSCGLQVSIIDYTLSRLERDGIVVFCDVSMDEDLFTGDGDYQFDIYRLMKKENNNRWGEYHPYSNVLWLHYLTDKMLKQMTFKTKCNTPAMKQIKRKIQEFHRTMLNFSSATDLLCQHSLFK
As to conditions: at 1 µM; call rule not given here.

Test [3] concerns the target T1, Serine/threonine-protein kinase haspin (Homo sapiens). As to conditions: at 10 µM.
In test [4] the target is Tyrosine-protein kinase HCK (Homo sapiens) (UniProt P08631). As to conditions: at 1 µM.
Test [5] has the same target. As to conditions: at 10 µM.
Test [6] shares this target. The following applies: at 1 µM. This is another data set of the same source.
For test [7] the target is unchanged. As to conditions: at 10 µM. This is another data set of the same source.
Test [8] has as its target Insulin-like growth factor 1 receptor (Homo sapiens) (UniProt P08069). The following applies: at 1 µM.
For test [9] the target is unchanged. As to conditions: at 10 µM.
The target of test [10] is T2, Protein kinase C zeta type (Homo sapiens) (UniProt Q05513).
T2 sequence (whole entry): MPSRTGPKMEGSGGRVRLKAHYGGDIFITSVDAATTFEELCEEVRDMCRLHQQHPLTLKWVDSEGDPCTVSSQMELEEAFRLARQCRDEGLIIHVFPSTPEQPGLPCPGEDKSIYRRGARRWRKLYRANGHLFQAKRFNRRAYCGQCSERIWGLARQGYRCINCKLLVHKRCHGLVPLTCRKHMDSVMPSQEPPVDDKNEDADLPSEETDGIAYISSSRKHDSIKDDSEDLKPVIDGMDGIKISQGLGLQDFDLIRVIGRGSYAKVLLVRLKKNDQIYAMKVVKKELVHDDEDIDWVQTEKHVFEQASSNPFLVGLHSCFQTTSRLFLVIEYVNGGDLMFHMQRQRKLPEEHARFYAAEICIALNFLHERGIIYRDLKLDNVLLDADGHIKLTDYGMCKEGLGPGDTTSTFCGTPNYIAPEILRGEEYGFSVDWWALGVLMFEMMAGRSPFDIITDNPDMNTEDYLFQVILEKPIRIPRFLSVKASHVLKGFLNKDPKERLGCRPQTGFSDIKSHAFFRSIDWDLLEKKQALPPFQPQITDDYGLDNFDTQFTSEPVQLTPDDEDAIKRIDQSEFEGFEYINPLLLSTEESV
The following applies: at 10 µM.

Test [11] concerns the target Protein kinase C theta type (Homo sapiens) (UniProt Q04759). The following applies: at 1 µM.
Test [12] has the same target. The following applies: at 10 µM.
The target of test [13] is T3, Protein kinase C iota type (Homo sapiens) (UniProt P41743).
T3 sequence (whole entry): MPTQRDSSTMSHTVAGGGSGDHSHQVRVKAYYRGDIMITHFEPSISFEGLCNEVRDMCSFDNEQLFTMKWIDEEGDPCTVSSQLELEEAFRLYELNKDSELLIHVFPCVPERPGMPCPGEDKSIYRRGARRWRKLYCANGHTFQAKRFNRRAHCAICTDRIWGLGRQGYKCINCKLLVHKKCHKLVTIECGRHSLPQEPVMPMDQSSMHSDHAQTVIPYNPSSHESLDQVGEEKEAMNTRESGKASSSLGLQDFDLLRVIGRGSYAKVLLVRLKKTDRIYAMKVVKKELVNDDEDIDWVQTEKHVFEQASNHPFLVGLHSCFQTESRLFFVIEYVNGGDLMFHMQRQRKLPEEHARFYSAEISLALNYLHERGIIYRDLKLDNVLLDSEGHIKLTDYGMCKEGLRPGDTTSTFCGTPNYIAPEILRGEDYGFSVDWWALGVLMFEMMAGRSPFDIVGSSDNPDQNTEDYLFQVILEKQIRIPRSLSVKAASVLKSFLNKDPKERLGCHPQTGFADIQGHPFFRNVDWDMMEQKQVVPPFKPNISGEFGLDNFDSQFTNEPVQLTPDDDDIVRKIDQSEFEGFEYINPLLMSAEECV
The following applies: at 1 µM.

Test [14] deals with T4, Serine/threonine-protein kinase D1 (Homo sapiens) (UniProt Q15139).
T4 sequence (whole entry): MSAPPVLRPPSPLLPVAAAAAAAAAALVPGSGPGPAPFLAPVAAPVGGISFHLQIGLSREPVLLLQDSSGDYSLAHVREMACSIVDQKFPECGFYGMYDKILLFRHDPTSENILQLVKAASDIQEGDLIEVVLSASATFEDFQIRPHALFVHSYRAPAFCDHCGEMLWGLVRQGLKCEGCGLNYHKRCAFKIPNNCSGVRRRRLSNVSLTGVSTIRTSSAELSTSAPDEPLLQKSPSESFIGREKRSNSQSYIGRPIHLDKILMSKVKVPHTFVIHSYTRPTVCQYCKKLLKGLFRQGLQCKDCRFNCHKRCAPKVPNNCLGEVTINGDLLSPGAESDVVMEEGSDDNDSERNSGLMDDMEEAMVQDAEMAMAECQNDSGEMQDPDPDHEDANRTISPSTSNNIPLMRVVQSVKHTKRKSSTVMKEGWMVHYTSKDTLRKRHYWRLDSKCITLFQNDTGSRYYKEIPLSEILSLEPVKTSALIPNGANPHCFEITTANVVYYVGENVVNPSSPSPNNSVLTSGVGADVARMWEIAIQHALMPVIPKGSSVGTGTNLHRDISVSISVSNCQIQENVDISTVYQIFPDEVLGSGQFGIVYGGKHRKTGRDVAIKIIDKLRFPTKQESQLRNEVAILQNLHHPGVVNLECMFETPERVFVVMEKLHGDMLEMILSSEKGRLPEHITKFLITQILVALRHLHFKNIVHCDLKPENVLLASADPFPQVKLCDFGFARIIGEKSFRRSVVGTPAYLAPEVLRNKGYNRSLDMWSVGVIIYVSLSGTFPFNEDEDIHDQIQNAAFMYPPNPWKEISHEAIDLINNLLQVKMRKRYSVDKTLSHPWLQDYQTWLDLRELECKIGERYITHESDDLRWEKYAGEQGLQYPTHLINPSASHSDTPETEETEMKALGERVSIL
As to conditions: at 1 µM.

Test [15] addresses T4, Serine/threonine-protein kinase D1 (Homo sapiens). As to conditions: at 10 µM.
In test [16] the target is Protein kinase C eta type (Homo sapiens) (UniProt P24723). As to conditions: at 10 µM.
For test [17], the target named is T3, Protein kinase C iota type (Homo sapiens). The following applies: at 10 µM.
In test [18] the target is Protein kinase C eta type (Homo sapiens) (UniProt P24723). The following applies: at 1 µM.
Test [19] has as its target T5, Serine/threonine-protein kinase D2 (Homo sapiens) (UniProt Q9BZL6).
T5 sequence (whole entry): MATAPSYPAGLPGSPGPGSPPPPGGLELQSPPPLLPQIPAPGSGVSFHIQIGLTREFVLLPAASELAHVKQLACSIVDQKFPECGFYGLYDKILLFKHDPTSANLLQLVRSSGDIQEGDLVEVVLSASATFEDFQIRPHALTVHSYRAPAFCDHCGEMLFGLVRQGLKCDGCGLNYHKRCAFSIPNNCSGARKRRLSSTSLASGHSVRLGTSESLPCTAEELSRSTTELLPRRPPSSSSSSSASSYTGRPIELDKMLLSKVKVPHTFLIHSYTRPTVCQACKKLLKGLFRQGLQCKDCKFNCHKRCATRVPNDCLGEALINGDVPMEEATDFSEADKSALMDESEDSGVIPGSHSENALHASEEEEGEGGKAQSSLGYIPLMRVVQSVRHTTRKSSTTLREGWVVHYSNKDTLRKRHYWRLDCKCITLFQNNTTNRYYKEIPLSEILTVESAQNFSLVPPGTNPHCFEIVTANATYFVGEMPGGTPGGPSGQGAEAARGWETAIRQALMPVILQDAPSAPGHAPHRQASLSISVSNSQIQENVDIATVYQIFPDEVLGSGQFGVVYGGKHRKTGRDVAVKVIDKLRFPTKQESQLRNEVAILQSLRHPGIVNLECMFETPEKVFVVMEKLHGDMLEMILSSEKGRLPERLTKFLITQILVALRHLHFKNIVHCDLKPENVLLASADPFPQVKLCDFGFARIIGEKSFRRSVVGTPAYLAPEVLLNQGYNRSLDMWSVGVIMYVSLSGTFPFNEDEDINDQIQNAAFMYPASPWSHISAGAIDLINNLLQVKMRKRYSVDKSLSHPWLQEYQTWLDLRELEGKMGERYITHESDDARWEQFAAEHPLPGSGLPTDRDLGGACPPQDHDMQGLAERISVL
The following applies: at 1 µM.

For test [20], the target named is T5, Serine/threonine-protein kinase D2 (Homo sapiens). The following applies: at 10 µM.

Chain of Homeodomain-interacting protein kinase 3 (Homo sapiens) (Q9H422 whole entry, looked up): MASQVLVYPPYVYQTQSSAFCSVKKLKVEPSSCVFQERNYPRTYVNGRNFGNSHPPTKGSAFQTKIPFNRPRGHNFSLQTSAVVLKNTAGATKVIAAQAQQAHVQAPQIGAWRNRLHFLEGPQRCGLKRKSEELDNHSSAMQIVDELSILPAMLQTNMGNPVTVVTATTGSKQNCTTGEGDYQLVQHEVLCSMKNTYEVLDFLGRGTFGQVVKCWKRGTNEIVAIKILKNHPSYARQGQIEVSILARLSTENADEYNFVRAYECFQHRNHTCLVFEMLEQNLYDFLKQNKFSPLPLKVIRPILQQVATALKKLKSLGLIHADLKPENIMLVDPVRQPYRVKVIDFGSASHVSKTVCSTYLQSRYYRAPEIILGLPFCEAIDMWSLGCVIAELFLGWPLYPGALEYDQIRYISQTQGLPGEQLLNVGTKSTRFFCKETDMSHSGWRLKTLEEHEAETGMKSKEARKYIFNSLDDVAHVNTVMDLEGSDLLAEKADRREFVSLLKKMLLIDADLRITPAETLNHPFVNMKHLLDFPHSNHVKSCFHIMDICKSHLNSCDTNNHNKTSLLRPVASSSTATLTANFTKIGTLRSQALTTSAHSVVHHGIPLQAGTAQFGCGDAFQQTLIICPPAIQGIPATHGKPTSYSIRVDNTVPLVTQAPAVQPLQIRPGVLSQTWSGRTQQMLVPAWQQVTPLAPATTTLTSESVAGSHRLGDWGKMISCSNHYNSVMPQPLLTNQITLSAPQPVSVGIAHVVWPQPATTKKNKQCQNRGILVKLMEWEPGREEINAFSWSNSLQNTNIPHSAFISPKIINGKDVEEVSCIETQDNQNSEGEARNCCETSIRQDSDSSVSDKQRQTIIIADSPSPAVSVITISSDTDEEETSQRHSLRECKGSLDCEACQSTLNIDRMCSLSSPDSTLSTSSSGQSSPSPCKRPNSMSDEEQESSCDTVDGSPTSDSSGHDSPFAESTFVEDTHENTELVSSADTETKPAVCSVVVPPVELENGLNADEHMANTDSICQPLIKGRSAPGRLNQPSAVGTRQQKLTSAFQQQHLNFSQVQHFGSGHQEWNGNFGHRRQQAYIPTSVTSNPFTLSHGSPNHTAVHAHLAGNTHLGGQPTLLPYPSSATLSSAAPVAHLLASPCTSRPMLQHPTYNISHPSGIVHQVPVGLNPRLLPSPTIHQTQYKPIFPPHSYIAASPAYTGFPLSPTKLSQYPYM
Chain of Insulin-like growth factor 1 receptor (Homo sapiens) (P08069 31-736 limits assumed): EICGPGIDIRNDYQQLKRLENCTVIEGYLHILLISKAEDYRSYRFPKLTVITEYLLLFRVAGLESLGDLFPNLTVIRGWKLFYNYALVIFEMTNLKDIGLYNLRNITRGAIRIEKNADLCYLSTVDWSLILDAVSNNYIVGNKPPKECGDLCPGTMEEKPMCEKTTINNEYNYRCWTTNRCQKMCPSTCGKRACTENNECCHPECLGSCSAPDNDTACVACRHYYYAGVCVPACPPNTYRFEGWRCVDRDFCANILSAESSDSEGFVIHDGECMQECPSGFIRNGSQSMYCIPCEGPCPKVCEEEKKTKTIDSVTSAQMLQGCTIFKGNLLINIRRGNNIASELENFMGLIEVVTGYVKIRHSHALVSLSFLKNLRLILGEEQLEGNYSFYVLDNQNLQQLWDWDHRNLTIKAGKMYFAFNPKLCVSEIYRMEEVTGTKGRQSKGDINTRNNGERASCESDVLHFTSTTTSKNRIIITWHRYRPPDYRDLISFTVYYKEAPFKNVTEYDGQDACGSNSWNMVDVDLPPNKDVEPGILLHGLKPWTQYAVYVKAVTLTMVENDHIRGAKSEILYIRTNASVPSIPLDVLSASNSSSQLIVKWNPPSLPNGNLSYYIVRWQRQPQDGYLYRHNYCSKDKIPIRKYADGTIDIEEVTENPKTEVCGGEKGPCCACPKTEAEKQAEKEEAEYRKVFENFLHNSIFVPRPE
Chain of Insulin-like growth factor 1 receptor (Homo sapiens) (P08069 741-1367 limits assumed): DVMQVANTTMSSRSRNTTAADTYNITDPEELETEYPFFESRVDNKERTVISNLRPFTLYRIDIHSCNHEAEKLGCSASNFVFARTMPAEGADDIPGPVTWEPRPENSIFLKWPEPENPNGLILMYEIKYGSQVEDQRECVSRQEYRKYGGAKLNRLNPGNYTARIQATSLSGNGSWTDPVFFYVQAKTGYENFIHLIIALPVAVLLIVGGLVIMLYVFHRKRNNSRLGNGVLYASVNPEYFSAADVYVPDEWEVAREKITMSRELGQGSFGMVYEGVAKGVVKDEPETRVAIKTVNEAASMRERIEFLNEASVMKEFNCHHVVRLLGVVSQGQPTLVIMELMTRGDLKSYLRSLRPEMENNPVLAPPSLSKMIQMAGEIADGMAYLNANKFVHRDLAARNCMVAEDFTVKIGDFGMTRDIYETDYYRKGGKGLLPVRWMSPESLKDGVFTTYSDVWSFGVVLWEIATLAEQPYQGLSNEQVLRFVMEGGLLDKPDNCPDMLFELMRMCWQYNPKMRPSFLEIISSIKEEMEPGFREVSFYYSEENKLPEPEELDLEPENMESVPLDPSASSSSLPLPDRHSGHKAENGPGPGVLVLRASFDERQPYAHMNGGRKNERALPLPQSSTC
Chain of Tyrosine-protein kinase HCK (Homo sapiens) (P08631 2-526 limits assumed): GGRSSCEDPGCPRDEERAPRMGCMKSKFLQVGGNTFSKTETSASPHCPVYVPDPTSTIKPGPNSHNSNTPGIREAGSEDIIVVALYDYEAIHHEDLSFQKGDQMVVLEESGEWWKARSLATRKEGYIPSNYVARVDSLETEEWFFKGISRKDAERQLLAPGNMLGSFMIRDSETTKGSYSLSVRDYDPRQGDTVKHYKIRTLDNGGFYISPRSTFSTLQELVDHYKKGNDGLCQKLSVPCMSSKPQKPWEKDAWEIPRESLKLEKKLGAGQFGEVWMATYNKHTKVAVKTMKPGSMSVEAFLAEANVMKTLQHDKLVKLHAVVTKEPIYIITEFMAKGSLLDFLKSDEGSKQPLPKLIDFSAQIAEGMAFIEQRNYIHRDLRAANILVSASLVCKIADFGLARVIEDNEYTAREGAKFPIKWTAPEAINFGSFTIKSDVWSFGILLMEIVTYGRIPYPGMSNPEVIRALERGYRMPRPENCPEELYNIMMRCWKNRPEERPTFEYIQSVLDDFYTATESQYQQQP
Chain of Protein kinase C theta type (Homo sapiens) (Q04759 whole entry, looked up): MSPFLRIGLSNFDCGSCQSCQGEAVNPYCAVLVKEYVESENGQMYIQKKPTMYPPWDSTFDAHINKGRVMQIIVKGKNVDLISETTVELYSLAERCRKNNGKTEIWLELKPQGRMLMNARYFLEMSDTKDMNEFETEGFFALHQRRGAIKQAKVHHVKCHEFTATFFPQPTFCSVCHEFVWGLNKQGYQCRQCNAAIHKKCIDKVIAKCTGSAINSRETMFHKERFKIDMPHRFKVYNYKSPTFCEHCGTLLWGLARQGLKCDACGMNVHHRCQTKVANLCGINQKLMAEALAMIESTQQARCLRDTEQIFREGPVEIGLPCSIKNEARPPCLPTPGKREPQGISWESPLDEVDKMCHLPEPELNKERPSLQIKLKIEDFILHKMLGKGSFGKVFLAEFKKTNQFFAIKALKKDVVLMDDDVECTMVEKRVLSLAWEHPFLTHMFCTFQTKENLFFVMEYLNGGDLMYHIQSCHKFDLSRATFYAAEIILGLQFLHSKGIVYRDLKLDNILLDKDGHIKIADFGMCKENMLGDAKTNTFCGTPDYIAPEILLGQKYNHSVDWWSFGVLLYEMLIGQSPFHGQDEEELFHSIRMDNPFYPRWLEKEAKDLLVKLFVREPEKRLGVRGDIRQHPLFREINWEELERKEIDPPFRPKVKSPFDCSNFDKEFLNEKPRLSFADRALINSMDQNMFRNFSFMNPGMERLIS
Chain of Protein kinase C eta type (Homo sapiens) (P24723 whole entry): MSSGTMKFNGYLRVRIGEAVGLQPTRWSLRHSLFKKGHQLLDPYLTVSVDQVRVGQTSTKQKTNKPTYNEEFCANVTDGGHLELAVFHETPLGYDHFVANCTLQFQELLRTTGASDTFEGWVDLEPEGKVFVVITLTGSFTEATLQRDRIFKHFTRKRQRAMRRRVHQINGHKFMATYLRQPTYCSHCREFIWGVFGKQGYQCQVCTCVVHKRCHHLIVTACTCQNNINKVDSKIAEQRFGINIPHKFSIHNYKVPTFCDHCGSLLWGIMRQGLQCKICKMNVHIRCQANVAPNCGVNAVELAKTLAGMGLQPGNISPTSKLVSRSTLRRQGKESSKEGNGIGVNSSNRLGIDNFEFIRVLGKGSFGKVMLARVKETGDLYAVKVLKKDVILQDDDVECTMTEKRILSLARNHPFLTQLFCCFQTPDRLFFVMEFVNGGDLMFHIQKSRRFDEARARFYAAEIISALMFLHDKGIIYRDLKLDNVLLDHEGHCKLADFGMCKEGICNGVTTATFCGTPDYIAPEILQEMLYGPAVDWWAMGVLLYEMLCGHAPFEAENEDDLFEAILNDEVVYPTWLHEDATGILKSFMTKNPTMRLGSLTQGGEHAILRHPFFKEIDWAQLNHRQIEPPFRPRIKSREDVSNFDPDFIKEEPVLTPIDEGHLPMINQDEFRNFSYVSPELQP

Take `CCCCc1c(-c2ccc(OC)cc2)[nH]c2nccnc12`: the residual activity (as a rule, the signal under treatment as a percentage of the control signal) in test [1] worked out at 110%; in test [2], 77%; in test [3], 27%; in [4], 60%; in [5], 24%; in test [6], 75%. For the same compound, the residual activity in test [7] was 81%; in test [8], 109%; in test [9] it was 136%; in test [10], 103%; in test [11] it was 90%; in test [12], 83%. For the same compound, the values for the residual activity in test [13], in [14] and in test [15] were 112% (inactive), 121% and 84%, respectively.
Take `CC(C)N(CCC(=O)c1ccc2ccccc2c1)Cc1ccccc1`: the residual activity in [1] was 100%; in [2], 81%; in [3] it was 66%; in test [4] it was 79%; in [5], 64%; in test [16], 76%. Besides, the residual activity in test [13] was 77% (inactive); in test [17], 72%; in test [14] it was 74%; in test [15], 84%.
For the compound `O=C1NC(=O)c2c1c1c3ccccc3[nH]c1n1cncc21`, the residual activity is 42% in [1]; 8% in test [2]; 18% in test [3]; 54% in test [4]; 39% in [5]; 38% in test [6]. Further, the residual activity in test [7] amounted to 35%; in [8], 9%; in [9], 14%; in [18], 85%; in test [16], 81%; in test [11] it was 71%. For the same compound, the residual activity was 102% (inactive) in test [13]; 52% in [17]; 41% in test [14]; 25% in [15]; 90% in test [19]; 42% in [20].
Regarding `Nc1ncnc2[nH]nc(Nc3ccc(F)cc3)c12`, the residual activity amounted to 78% in [2]; 53% in [3]; 37% in test [4]; 16% in test [5]; 56% in [6]; 11% in [7]. In addition, the residual activity in test [8] worked out at 127%; in test [9], 94%; in test [10] it was 98%; in test [18] it was 110%; in test [16], 104%; in test [11] it was 107%. The residual activity was 92% in test [12]; 113% (inactive) in test [13]; 109% in [17]; 81% in [14]; 64% in test [15]; 106% in [19].
For `CCN(CC)CCNC(=O)c1c(C)[nH]c(/C=C2\C(=O)Nc3ccc(Cl)cc32)c1C`, the residual activity in test [1] is -5%; in [2], 43%; in [3], 12%; in test [4], 13%; in test [5], 3%; in [6] it was 9%. The residual activity in [7] is 0%; in [8], 135%; in test [9], 13%; in test [14], 38%; in test [15], 4%; in test [19], 73%. Moreover, the residual activity in test [20] is 16%.
As to `O=C1Nc2ccc(Cl)cc2/C1=C/c1cc(Cl)c(O)c(Cl)c1`, the residual activity was 46% in test [1]; 12% in test [2]; 1% in [3]; 61% in [4]; 15% in test [5]; 86% in [6]. Further, the residual activity was determined as 53% in test [7]; 126% in [8]; 95% in test [18]; 79% in [16]; 99% in [11]; 76% in [12]. Further, the residual activity in test [13] is 85% (inactive); in test [17], 83%; in test [19], 98%; in test [20], 56%.
